The values below come from article PMC5540273 (PLoS ONE, 2017).

The structures appear in SMILES notation.

Conditions in all cases: concentration: 1 μM, replicates: in singlicate; n = 1
For experiment [1], the system named is HPK1.
The test system of experiment [2] is HUNK.
In experiment [3] the test system is ICK.
The subject of experiment [4] is IGF1R.
Experiment [5] deals with T1, IKK-alpha.
T1 construct: gene CHUK

The subject of experiment [6] is T2, IKK-beta.
T2 construct: gene IKBKB

Experiment [7] deals with T3, IKK-epsilon.
T3 construct: gene IKBKE

Experiment [8] has as its system INSRR.
In experiment [9] the test system is INSR.
For experiment [10], the system named is IRAK1.
Experiment [11] has as its system IRAK3.
In experiment [12] the test system is IRAK4.
Experiment [13] concerns ITK.
For experiment [14], the system named is JAK1(JH1domain-catalytic).
Experiment [15] relates to JAK1(JH2domain-pseudokinase).
Experiment [16] concerns JAK2(JH1domain-catalytic).
The test system of experiment [17] is JAK3(JH1domain-catalytic).
For experiment [18], the system named is T4, JNK1.
T4 construct: gene MAPK8

In experiment [19] the test system is T5, JNK2.
T5 construct: gene MAPK9

For experiment [20], the system named is T6, JNK3.
T6 construct: gene MAPK10
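Also: KINOMEscan kinase panel screen.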

Consider `Cn1ccc2ncnc(Oc3ccc(NC(=O)Nc4ccncc4)c(Cl)c3)c21`, for which the “%Inh” value in experiment [1] was 0%; in experiment [2], 0%; in experiment [3], 0%; in [4], 0%; in experiment [5], 14%; in [6], 16%. Further, the “%Inh” value is reported as 0% in experiment [7]; 0% in experiment [8]; 11% in experiment [9]; 8% in experiment [10]; 0% in [11]; 7% in experiment [12]. The “%Inh” value in experiment [13] was 0%; in experiment [14], 14%; in experiment [15], 0%; in experiment [16], 0%; in [17], 0%; in [18] it was 0%. Besides, the “%Inh” value in experiment [19] and in experiment [20] was 0% throughout.

On to `O=c1cc(N2CCOCC2)nc2n(Cc3cccc4ccccc34)ccn12` [GSK2333389], for which the “%Inh” value in experiment [1] was 5%; in [2], 0%; in [3] it was 0%; in experiment [4], 4%; in [5] it was 29%; in experiment [6], 17%. The “%Inh” value in experiment [7] worked out at 0%; in experiment [8], 0%; in experiment [9] it was 0%; in experiment [10], 13%; in [11] it was 0%; in [12] it was 20%. In addition, the “%Inh” value in [13] worked out at 21%; in [14] it was 7%; in [15], 0%; in [16], 17%; in [17], 0%; in experiment [18] it was 21%. The “%Inh” value in [19] and in [20] was 0% throughout.

Turning to `CCc1nc(-c2cccc(C)c2)c(-c2ccnc(NCc3ccccc3)c2)s1`, the “%Inh” value turned out to be 0% in [1]; 0% in experiment [2]; 0% in experiment [3]; 0% in experiment [4]; 15% in experiment [5]; 2% in [6]. The “%Inh” value in experiment [7] turned out to be 0%; in experiment [8] it was 9%; in experiment [9] it was 0%; in experiment [10], 0%; in [11] it was 0%; in [12] it was 0%. Also, the “%Inh” value came out at 13% in [13]; 7% in [14]; 31% in experiment [15]; 0% in experiment [16]; 4% in [17]; 0% in experiment [18]. In addition, the results for the “%Inh” value in experiment [19] and in experiment [20] were 8% and 20%, respectively.

Consider `COc1cc2ncn(-c3cc(OCc4sccc4Cl)c(C(N)=O)s3)c2cc1OC` [GSK448459], for which the “%Inh” value in experiment [1] is 52%; in experiment [2], 0%; in [3], 12%; in experiment [4], 0%; in [5], 0%; in experiment [6], 0%. Also, the “%Inh” value in experiment [7] turned out to be 0%; in [8] it was 0%; in experiment [9], 0%; in [10], 35%; in experiment [11], 0%; in [12], 4%. Further, the “%Inh” value in experiment [13] is given as 12%; in [14], 0%; in [15] it was 0%; in experiment [16], 2%; in experiment [17], 0%; in experiment [18], 20%. The entries for the “%Inh” value in experiment [19] and in experiment [20] were 11% and 7%, respectively.

Turning to `Cc1cccc(-c2nc(Nc3ccc4ncsc4c3)c3ccccc3n2)n1` [GW867588], the “%Inh” value in [1] was 0%; in [2], 45%; in experiment [3] it was 17%; in experiment [4], 0%; in experiment [5], 15%; in [6] it was 0%. In addition, the “%Inh” value in experiment [7] is on record as 4%; in [8] it was 0%; in [9], 0%; in [10] it was 40%; in experiment [11], 0%; in [12], 0%. In addition, the “%Inh” value in [13] was determined as 30%; in experiment [14], 0%; in experiment [15] it was 62%; in experiment [16], 0%; in experiment [17] it was 0%; in experiment [18], 2%. For the same compound, the entries for the “%Inh” value in [19] and in experiment [20] were 8% and 0%, respectively.

With `Cc1ccc(NC(=O)c2ccnc(N3CCN(C)CC3)c2)cc1-c1ccc(C(=O)NCC2CC2)cc1` [GW775604], the “%Inh” value in [1] is recorded as 0%; in experiment [2], 34%; in [3], 0%; in experiment [4], 0%; in [5], 0%; in experiment [6], 0%. Further, the “%Inh” value in experiment [7], in experiment [8], in [9], in experiment [10], in [11] and in experiment [12] was 0% each time. In addition, the “%Inh” value in experiment [13] is recorded as 0%; in [14] it was 0%; in experiment [15] it was 27%; in [16] it was 2%; in [17] it was 0%; in experiment [18], 0%. The “%Inh” value in [19] and in experiment [20] was 0% in each case.

Take `O=c1cc(N2CCOCC2)nc2n(Cc3cccc(F)c3)ccn12` [GSK2297430]: the “%Inh” value in experiment [1] was found to be 34%; in experiment [2], 4%; in [3] it was 0%; in [4] it was 9%; in experiment [5] it was 3%; in experiment [6], 5%. The “%Inh” value in experiment [7] came to 0%; in experiment [8], 0%; in experiment [9], 0%; in experiment [10] it was 0%; in experiment [11], 0%; in experiment [12], 1%. The “%Inh” value in experiment [13] was 0%; in experiment [14], 8%; in experiment [15], 0%; in experiment [16], 2%; in experiment [17] it was 0%; in experiment [18], 21%. In addition, the results for the “%Inh” value in experiment [19] and in experiment [20] were 13% and 0%, respectively.

As to `[2H]C([2H])(c1cccc(C(F)(F)F)c1C)n1ccn2c(=O)nc(N3CCOCC3)cc12` [GSK2336394], the “%Inh” value in [1] is given as 27%; in experiment [2], 6%; in experiment [3], 8%; in experiment [4], 0%; in experiment [5] it was 10%; in experiment [6], 16%. Moreover, the “%Inh” value in experiment [7] is listed as 13%; in experiment [8], 0%; in experiment [9], 2%; in [10], 16%; in [11], 0%; in [12], 16%. Also, the “%Inh” value in experiment [13] worked out at 17%; in experiment [14] it was 18%; in [15], 0%; in experiment [16], 0%; in experiment [17], 0%; in [18], 21%. The “%Inh” value in experiment [19] is reported as 23%; in experiment [20] it was 9%.

`COC(=O)Nc1nc2cc(Oc3ccc(NC(=O)Nc4cc(F)ccc4F)cc3)ccc2[nH]1.Cl` [GW701424]: the “%Inh” value in [1] was 30%; in experiment [2] it was 20%; in experiment [3], 0%; in [4], 18%; in [5] it was 33%; in experiment [6], 4%. The “%Inh” value in experiment [7] was determined as 16%; in experiment [8] it was 0%; in experiment [9], 0%; in experiment [10], 36%; in experiment [11], 0%; in experiment [12] it was 6%. Further, the “%Inh” value in experiment [13] is recorded as 0%; in [14], 26%; in experiment [15], 0%; in [16], 1%; in [17], 0%; in experiment [18], 0%. Moreover, the “%Inh” value came out at 2% in experiment [19] and 0% in experiment [20].

Turning to `CC(C)(C)n1cnc2c(N)ncnc21` [SKF-97359], the “%Inh” value in experiment [1] amounted to 33%; in experiment [2] it was 19%; in experiment [3], 31%; in [4], 0%; in experiment [5] it was 0%; in experiment [6], 0%. Further, the “%Inh” value in [7], in experiment [8], in experiment [9], in [10], in experiment [11] and in [12] was 0% each time. In addition, the “%Inh” value in experiment [13] stood at 4%; in experiment [14] it was 0%; in [15], 0%; in experiment [16], 0%; in [17] it was 18%; in experiment [18], 20%. Also, the “%Inh” value in [19] was determined as 0%; in experiment [20], 2%.
